# Screens as filed in PubChem BioAssay.
# Yeast superoxide – lowers age-related superoxide in aged yeast cells; superoxide response (% of plate mean), % at 10 µM; S. cerevisiae aged cells, superoxide DHE fluorescence; active compounds read low; actives 0.18% (n = 330,000); AID 2690;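 active = superoxide response under a set limit, about three screen SD below normal, cut at about 65% in these data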;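 note: yeast aged for seven days with compound at 30 °C before DHE staining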
# UBC13 polyUb – human UBC13 polyubiquitination inhibition | UBC13 polyubiquitin chain formation, TR-FRET | actives 0.47% (n = 330,000) | AID 485273 | P61088 | inhibition, % at 20 µM; in the data active = inhibition above about 45%, passing the limit was not always enough; inconclusive = no clear call, values can overlap the other calls
# Target sequence (P61088 whole entry, looked up): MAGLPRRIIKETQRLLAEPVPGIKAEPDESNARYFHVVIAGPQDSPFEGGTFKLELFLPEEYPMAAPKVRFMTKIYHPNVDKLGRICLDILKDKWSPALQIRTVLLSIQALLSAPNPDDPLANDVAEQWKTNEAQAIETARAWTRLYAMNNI
# dFosB activator – mouse delta FosB homodimer activation; actives 0.99% (n = 340,000); activation, % at 25 µM; AID 493131; purified delta FosB, TAMRA-CDK5 oligo fluorescence polarization; percent of positive-control signal above neutral wells; P13346;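 active = mean activation above about 17%, with every replicate also reaching it, limit read from the data, passing the limit was not always enough; inconclusive = only one of the two conditions met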
# Target sequence (P13346 whole entry, looked up): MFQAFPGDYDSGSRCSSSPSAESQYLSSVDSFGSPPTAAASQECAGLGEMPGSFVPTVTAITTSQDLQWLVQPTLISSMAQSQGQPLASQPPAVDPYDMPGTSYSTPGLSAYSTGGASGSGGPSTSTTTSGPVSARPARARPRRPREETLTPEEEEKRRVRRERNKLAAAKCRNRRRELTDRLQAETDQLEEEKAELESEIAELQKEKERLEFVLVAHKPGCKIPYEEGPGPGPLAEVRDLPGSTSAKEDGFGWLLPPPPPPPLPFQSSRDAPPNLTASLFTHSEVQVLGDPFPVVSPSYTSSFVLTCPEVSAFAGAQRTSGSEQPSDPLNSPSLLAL
# GRIN3A LBD mod – NR3A (human) ligand-binding domain modulation. Tm shift relative to glycine control, % at 25 µM. actives 2.5% (n = 340,000). NR3A LBD differential scanning fluorimetry, Tm shift; 0% = protein alone, 100% = glycine-bound protein;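 active = melting temperature shift of at least 10% of the positive control shift, at one fixed dose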
# NALP1 inh – inhibitors of NALP1 inflammasome in yeast | S. cerevisiae NALP1/ASC/caspase-1 growth, X-gal OD620, 72 h | inhibition, % at 10 µM | actives 0.61% (n = 280,000) | AID 2071; in the data active = inhibition mostly above about 24%, no sharp cut-off; inactive = mostly below about 32%
# A number is an active result; - = inactive; ? = inconclusive; . = no result shown. An excerpt weighted towards active compounds, which were near 4.3% of everything screened.
SMILES,Yeast superoxide,UBC13 polyUb,dFosB activator,GRIN3A LBD mod,NALP1 inh
CCOC(=O)c1c(C)oc2c1c(CN1CCN(C(=O)OCC)CC1)c(O)c1ccccc12,-,-,-,10.2,-
O=c1sc(Nc2ccccc2)nc2ccsc12,-,-,-,-,70
Cc1ccc(N2C(=O)CS/C2=C(\C(Cl)=C(Cl)Cl)[N+](=O)[O-])cc1,-,-,-,11,-
Cc1cc(C)c(S(=O)(=O)/N=C2\C=CC(=O)C(Cl)=C2)c(C)c1,-,-,-,12,-
Cc1cc(NC(=O)CCCN2C(=O)/C(=C/c3ccccc3Cl)SC2=S)no1,-,-,37,-,-
CNC(=O)CN1C(=O)CSc2ncccc21,-,-,-,-,41
O=C(N/N=C/c1c[nH]c2ccccc12)c1cc(-c2cccc3ccccc23)n[nH]1,-,-,-,-,-
CCOC(=O)C(=CNc1cc(Cl)c(-c2ccco2)c(Cl)c1)C(=O)OCC,-,-,-,-,-
CCOc1c(C#N)c(C#N)c2nc(C)cc(C)n12,-,-,-,13.6,-
COc1ccc(-n2cc(CNCCc3cnc[nH]3)c(-c3cccc(F)c3)n2)cc1,-,-,-,-,27.2
Cc1csc(NC(=O)Nc2ccc(Cl)cc2)n1,-,-,-,21,-
Cc1ccc(OCC(O)Cn2c3ccccc3c3ccccc32)cc1 (stereo unspecified),-,-,-,12,-
CCn1c(=O)c2sccc2n(Cc2cccc(C)c2)c1=O,-,-,-,-,-
O=C(Cc1csc(NC(=O)Nc2ccc(Cl)cc2)n1)NC1CCCC1,-,-,?,13,.
CC(=O)Nc1nc(S(=O)(=O)c2ccc(C)cc2)c(Cl)s1,-,-,-,-,-
CCOC(=O)CC(NC(=O)Cc1cccs1)c1ccccc1Cl (stereo unspecified),-,-,-,-,-
Cc1onc(-c2ccccc2)c1C(=O)OCC(=O)Nc1ccc(OC(F)(F)F)cc1,-,-,-,12,.
Cc1cccc(N2CCN(C(=S)Nc3ccc4nc(N5CCN(C)CC5)cc(C)c4c3)CC2)c1C,.,.,-,-,-
NC(N)=N/N=C/c1cccc([N+](=O)[O-])c1O,-,-,-,-,-
O=C(N/C(=C/c1cccc([N+](=O)[O-])c1)C(=O)N1CCOCC1)c1ccccc1Br,-,-,-,-,-
O=C(Nc1cccc(-c2csc(Nc3ccc(Cl)cc3)n2)c1)c1ccccc1,-,-,-,25,.
C/C(=N\NC(=O)c1ccc(Cl)cc1)c1ccccn1,-,-,-,-,36
COc1cc2nc(CN3CCN(S(=O)(=O)c4ccc(Cl)cc4)CC3)[nH]c(=O)c2cc1OC,-,-,-,-,-
CC(=O)c1sc(-c2ccccn2)nc1C,-,-,.,.,-
COc1cccc(-c2c(-c3cc(OC)cc(OC)c3)n(C)c3ccc(Br)cc23)c1,-,-,-,-,.
SMILES,Yeast superoxide,UBC13 polyUb,dFosB activator,GRIN3A LBD mod,NALP1 inh
O=C(COC(=O)c1ccc(O)cc1)Nc1ccc2c(c1)OCCO2,-,-,-,-,.
COc1cc(OC)c(OC)cc1/C=N/Nc1nc2ccccc2[nH]1,-,-,-,-,-
COc1ccc(NC(=O)c2cnc(SCC(=O)NCCc3ccccc3)n(C)c2=O)cc1,-,-,-,-,.
Cc1ccc(CNC(=O)c2ccc(N(C)C)cc2)cc1,-,-,-,-,-
O=C(N/N=C/c1ccc(O)cc1)c1ccncc1,-,-,-,-,-
C#CCOCCOCCOCCNc1nc(N2CCN(C(=O)[C@H](CCCCN)n3cc(C(N)CO)nn3)CC2)nc(N2CCN(C(=O)[C@H](CCC(=O)O)n3cc(C(N)CC(C)C)nn3)CC2)n1 (stereo partly specified),.,-,.,.,.
CC(C)N(C(=O)CSc1nnc(C2CC2)n1C1CC1)c1ccccc1,.,-,-,-,.
CSc1ccc(/C=N/NC(=O)c2ccc(O)cc2)cc1,-,-,-,26,-
CCOC(=O)c1sc(NC(=O)Nc2ccccc2)cc1C,-,-,-,42.8,-
COc1ccc(CCN(C(=S)Nc2ccccc2)C2CC(=O)N(c3ccccc3)C2=O)cc1 (stereo unspecified),-,-,-,17,-
O=C(N/N=C/c1cccc(O)c1)N/N=C/c1cccc(O)c1,-,-,-,10.0,-
C[C@H](CO)N1C[C@H](C)[C@@H](CN(C)C(=O)Nc2ccc(C(F)(F)F)cc2)Oc2ccc(NC(=O)Nc3ccc(C(F)(F)F)cc3)cc2C1=O,-,-,-,10,.
CN(C)CCN(Cc1ccco1)S(=O)(=O)c1ccc(-c2ccc(=O)[nH]n2)s1,-,-,-,14,-
O=c1c2ccccc2nc(/C=C/c2c[nH]c3ccccc23)n1-c1ccc([N+](=O)[O-])cc1,-,-,-,25.9,-
O=C(CN1C(=O)NC(Cc2c[nH]c3ccccc23)C1=O)Nc1ccccc1Br (stereo unspecified),-,-,?,-,.
C/C(=N\NC(=O)COc1ccccc1)c1ccc(O)cc1,-,-,-,13.1,-
COc1ccc(NC(C)=O)cc1NC(=O)C1CCN(C(=O)Nc2ccccc2)CC1,-,-,-,-,.
CCOC(=O)c1cnc2ccc(OCC)cc2c1NCc1cccnc1,-,-,-,-,-
Cc1ccc(-c2cc(-c3cccc(F)c3)n[nH]2)c(O)c1,-,-,-,17,-
O=C(COC(=O)c1cc(Br)ccc1O)Nc1ccc2c(c1)OCCO2,-,-,23,-,.
CCCCN1CC(=O)N2Cc3[nH]c4ccccc4c3C[C@H]2C1=O,-,-,-,-,-
COC(=O)C1CCN(Cc2ccc(OCCCN3CCN(c4ccc([N+](=O)[O-])cc4)CC3)cc2)CC1,-,-,-,-,26
CC(C)(C)OC(=O)N1CCC2(CC1)Oc1ccc(F)cc1C(=O)C21CC(c2ccccc2)=NO1 (stereo unspecified),.,-,-,-,.
CC(=O)c1ccc(Nc2cc(C)nc3c(C)cccc23)cc1,-,-,-,-,28.0
O=C(CCc1ccc(O)cc1)c1c(O)cc(O)cc1O,-,-,-,21,-
SMILES,Yeast superoxide,UBC13 polyUb,dFosB activator,GRIN3A LBD mod,NALP1 inh
CSc1ccccc1NC(=O)c1csc(C)c1,-,-,-,-,-
COc1cccc(Nc2nc3ccccc3nc2NS(=O)(=O)c2cccs2)c1,-,-,-,21.1,-
COc1ccc(NC(=O)c2cc(-c3cccnc3)nc3ccc(C)cc23)cc1OC,.,.,-,-,34
C[C@H](CO)N1C[C@H](C)[C@@H](CN(C)C(=O)Nc2ccc(C(F)(F)F)cc2)Oc2c(NC(=O)Nc3ccc(C(F)(F)F)cc3)cccc2C1=O,-,-,-,28,.
CC(C)CN(C(=O)Cn1ccccc1=O)C1CCS(=O)(=O)C1 (stereo unspecified),-,-,-,-,.
C[C@@H]1CN([C@H](C)CO)C(=O)c2cc(NC(=O)Nc3ccc(C(F)(F)F)cc3)ccc2O[C@H]1CN(C)C(=O)Nc1ccc(F)cc1,.,.,-,18,.
O=C(CCc1ccccc1Cl)Nc1ccc(S(=O)(=O)N2CCOCC2)cc1,-,-,-,19,.
O=C(CN1C(=O)C2C3CC(C(Br)C3Br)C2C1=O)Nc1ccc(C(=O)O)cc1 (stereo unspecified),54,-,-,-,-
Cc1ccc(S(=O)(=O)Nc2ccc(-c3nc4ccc(C)cc4s3)cc2)cc1,-,-,-,16,-
CSc1ccccc1NC(=O)CSc1nnc(CNC(=O)c2ccccc2F)n1C,-,-,-,-,-
